Data from PubChem BioAssay (Tox21).
Several values for one entry are separate records, joined by “and”; a condition that tells them apart may be missing. Equal entries are not always repeated. Records with an inconclusive call do not appear. Activity calls are given as the source filed them. Unless noted, the call rests on the fitted dose curve; in most records, active means well fitted curve in the direction sought with a large enough effect in the repeat runs; inconclusive means weak or mixed curves; inactive means no such curve, though single readings can be large; an effect the other way counts as inactive or inconclusive.

Columns and labels:
[1] = qHTS assay for small molecule agonists of the p53 signaling pathway (AID 651631; calls by dose curve; further: nearly all actives have a fitted effect of over 15% in size; further: potency means the concentration at half of the fitted maximal effect)
Outline: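 Beta-lactamase reporter activity under p53 response elements was quantified in HCT-116 cells by FRET fluorescence, following 16 h incubation with test compounds at 37 °C and 2 h substrate development at room temperature.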

[2] = qHTS assay for small molecules that induce genotoxicity in human embryonic kidney cells expressing luciferase-tagged ATAD5 (AID 651632); further: nearly all actives have a fitted effect of over 15% in size
Outline: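 Luminescent reporter readout, HEK293T ATAD5-luc line: 16 hr drug exposure (37C, 5% CO2) followed by Amplite, 30 min RT.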

[3] = qHTS assay for small molecules that induce genotoxicity in human embryonic kidney cells expressing luciferase-tagged ATAD5 - cell viability (AID 651634; calls by dose curve; further: nearly all actives have a fitted effect of over 25% in size)
Outline: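 Viability read: CellTiter-Fluor fluorescence, 30 min at 37C. Cells: HEK293T, luciferase-tagged ATAD5. Exposure: 15.5 hr, 37C, 5% CO2, compound or DMSO vehicle.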

[4] = qHTS assay for small molecule disruptors of the mitochondrial membrane potential - cell viability (AID 720634; calls by dose curve;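 further: human HepG2 liver cancer cells; series mostly up to about 83 µM; nearly all actives have a fitted effect of over 20% in size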)
Outline: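 HepG2, 1 hr compound, 37 C. ATP luminescence via CellTiter-Glo, 30 min RT, same well as m-MPI.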

[5] = qHTS assay for small molecule disruptors of the mitochondrial membrane potential (AID 720635); further: potency means the concentration at half of the fitted maximal effect
Outline: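 HepG2 cells (2,000/well) attached overnight at 37C, then took compound for 1 hr at 37C, 5% CO2. Mito-MPS dye was added for 30 min; fluorescence was read at 490/535 nm (monomers) and 540/590 nm (aggregates).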

[6] = qHTS assay to test for compound auto fluorescence at 590 nm (red) in HepG2 cells (AID 720674)
Outline: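 Intrinsic compound fluorescence in the red window (Ex/Em 540/590 nm) is measured in attached HepG2 cells exposed for 1 hr, DMSO vehicle as baseline, benchmarked to Rose Bengal sodium.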

[7] = qHTS assay to test for compound auto fluorescence at 460 nm (blue) in HEK293 cells (AID 720678)
Outline: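 HEK293, 2,000 cells/well, 10% dialyzed FBS; attach 4-5 hr 37C; pin compound or DMSO; o/n 37C/5% CO2; fluorescence 405/460 nm; triamterene-equivalent units.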

[8] = qHTS assay to test for compound auto fluorescence at 590 nm (red) in HEK293 cells (AID 720679)
Outline: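 Intensity at 540nm excitation and 590nm emission is reported as Rose Bengal sodium-equivalent autofluorescence. Measurements followed overnight exposure (37C, 5% CO2) of HEK293 cells, 2,000 per well, to 23 nL compound.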

[9] = qHTS assay for small molecule agonists of the p53 signaling pathway - cell viability (AID 651633; calls by dose curve; further: nearly all actives have a fitted effect of over 30% in size; further: potency means the concentration at half of the fitted maximal effect)
Outline: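 p53RE-bla cells, seeded at 4,000 per well and rested 5 h at 37 C/5% CO2, received compounds in DMSO for 16 h at 37 C. CellTiter-Glo was then added, and luminescence was read after 30 min at room temperature to gauge cytotoxicity.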

[10] = qHTS assay to test for compound auto fluorescence at 535 nm (green) in HepG2 cells (AID 720675)
On the % scale 0 is the no-effect control and ±100 the full control effect.

CC(CN)CCCN (centres undefined)
inactive: Potency [1] | Potency [2] | Potency [3] | Potency [4] | Potency [5] | outcome [6] | Potency [7] | outcome [8]

CC(=O)c1ccc2c(c1)[C@H](NC(=O)c1ccc(F)cc1)[C@@H](O)C(C)(C)O2
inactive: Potency [1] | Potency [2] | Potency [9] | Potency [4] | outcome [6] | outcome [10] | Potency [7] | outcome [8]

NCc1ccccc1
inactive: Potency [1] | Potency [2] | Potency [9] | Potency [4] | Potency [5] | outcome [6] | outcome [10] | Potency [7]

Cc1ccc(C)o1
inactive: Potency [1] | Potency [2] | Potency [9] | Potency [4] | Potency [5] | outcome [6] | outcome [10] | Potency [7] | outcome [8]

CN(C)CCCOc1nn(Cc2ccccc2)c2ccccc12
inactive: Potency [1] | Potency [2] | Potency [9] | Potency [3] | Potency [4] | fluorescence, relative to Rose Bengal [6] -0.438% [at 18.6 µM] | fluorescence, % of triamterene [7] -0.0099% [at 18.6 µM] | fluorescence, % of fluorescent control [8] 0.312% [at 18.6 µM]

Cl/C(=C\n1cncn1)c1ccc(Cl)cc1Cl
inactive: Potency [1] | Potency [2] | Potency [9] | Potency [4] | outcome [6] | outcome [10] | Potency [7] | outcome [8]

C1=Cc2ccccc2C1
inactive: Potency [1] | Potency [2] | Potency [9] | Potency [4] | outcome [6] | outcome [10] | Potency [7] | outcome [8]

CC(=O)NCCCS(=O)(=O)O
inactive: Potency [1] | Potency [2] | Potency [3] | Potency [4] | Potency [5] | outcome [6] | outcome [10] | Potency [7] | outcome [8]

Cc1ccc(C(C)c2ccc(C)c(C)c2)cc1C
inactive: Potency [1] | Potency [2] | Potency [3] | Potency [4] | Potency [5] | outcome [6] | outcome [10] | Potency [7] | outcome [8]

CCCCC(CC)COCCCN (centres undefined)
inactive: Potency [1] | Potency [2] | Potency [9] | Potency [3] | outcome [6] | outcome [10] | Potency [7] | outcome [8]

O=C(c1ccc(O)cc1)c1ccc(O)cc1
inactive: Potency [1] | Potency [2] | Potency [9] | Potency [3] | Potency [4] | outcome [6] | Potency [7] | outcome [8]

Cn1c(=O)c2c(ncn2CC(O)CO)n(C)c1=O (centres undefined)
inactive: Potency [1] | Potency [2] | Potency [9] | Potency [4] | Potency [5] | fluorescence, relative to Rose Bengal [6] 0.442% [at 18.6 µM] | fluorescence, % of fluorescein control [10] -0.21% [at 18.6 µM] | fluorescence, % of triamterene [7] -0.206% [at 18.6 µM] | fluorescence, % of fluorescent control [8] -0.424% [at 18.6 µM]

CC(=O)/C(C)=C/C1C(C)=CCCC1(C)C (centres undefined)
inactive: Potency [1] | Potency [2] | Potency [9] | Potency [4] | Potency [5] | outcome [6] | outcome [10] | Potency [7] | outcome [8]

C=CC[N+]1([C@H]2C[C@H]3[C@@H]4CC[C@H]5C[C@H](OC(C)=O)[C@@H](N6CCCCC6)C[C@]5(C)[C@H]4CC[C@]3(C)[C@H]2OC(=O)CC)CCCCC1
inactive: Potency [1] | Potency [2] | Potency [9] | Potency [4] | outcome [6] | outcome [10] | Potency [7]

Oc1ccc2c(c1)OCO2
inactive: Potency [1] | Potency [2] | Potency [9] | Potency [4] | Potency [5] | outcome [6] | outcome [10] | Potency [7] | outcome [8]

CC(C)CC=O
inactive: Potency [1] | Potency [2] | Potency [9] | Potency [4] | outcome [6] | outcome [10] | Potency [7] | outcome [8]

COc1ccc(OC)c(OC)c1
inactive: Potency [1] | Potency [2] | Potency [9] | Potency [4] | Potency [5] | outcome [6] | outcome [10] | Potency [7] | outcome [8]

CCN(CC)CCc1nc(-c2ccccc2)no1
inactive: Potency [1] | Potency [2] | Potency [9] | Potency [4] | Potency [5] | fluorescence, relative to Rose Bengal [6] 0.351% [at 18.6 µM] | fluorescence, % of fluorescein control [10] 0.0159% [at 18.6 µM] | fluorescence, % of triamterene [7] -0.138% [at 18.6 µM]

CCOC(=O)CC(=O)c1cc(F)c(Cl)nc1Cl
inactive: Potency [1] | Potency [2] | Potency [3] | Potency [4] | Potency [5] | outcome [6] | Potency [7] | outcome [8]

CCCCOC(=O)c1ccccc1C(=O)OCC(CC)CCCC (centres undefined)
inactive: Potency [2] | Potency [9] | Potency [3] | outcome [6] | Potency [7] | outcome [8]
active: Potency [1] 54.5 µM

NC[C@H]1O[C@H](O[C@H]2[C@H](O)[C@@H](O[C@H]3O[C@H](CO)[C@@H](O)[C@H](N)[C@H]3O)[C@H](N)C[C@@H]2N)[C@H](O)[C@@H](O)[C@@H]1O
inactive: Potency [1] | Potency [2] | Potency [3] | Potency [4] | ratio activity, negative = MMP loss [5] 0.685% [at 8.08 µM] | fluorescence, relative to Rose Bengal [6] -0.029% [at 18.6 µM] and 0.338% [at 3.72 µM] | fluorescence, % of fluorescein control [10] -0.0979% [at 18.6 µM] and 0.0187% [at 3.72 µM] | fluorescence, % of triamterene [7] 0.0195% [at 18.6 µM] and -0.0441% [at 3.72 µM] | fluorescence, % of fluorescent control [8] 0.0121% [at 18.6 µM] and -0.0907% [at 3.72 µM]

NC(=S)N/N=C/c1cccnc1
inactive: Potency [1] | Potency [2] | Potency [3] | Potency [4] | Potency [5] | outcome [6] | outcome [10] | Potency [7] | outcome [8]

O=c1[nH]cnc2ccccc12
inactive: Potency [1] | Potency [9] | Potency [4] | Potency [5] | outcome [6] | outcome [10] | Potency [7] | outcome [8]

CCCCOc1cc(C(=O)OCCN(CC)CC)ccc1N
inactive: Potency [1] | Potency [2] | Potency [3] | Potency [4] | fluorescence, relative to Rose Bengal [6] -0.373% [at 18.6 µM] | fluorescence, % of fluorescein control [10] -0.0083% [at 18.6 µM] | fluorescence, % of triamterene [7] 0.0068% [at 18.6 µM] | fluorescence, % of fluorescent control [8] 0.112% [at 18.6 µM]

O=C(O)Cc1cc(I)c(Oc2ccc(O)c(I)c2)c(I)c1
active: Potency [1] 4.52 µM and 24.3 µM | Potency [9] 3.59 µM and 43.3 µM | Potency [5] 68.6 µM
inactive: Potency [3] | Potency [4] | outcome [6] | Potency [7]

CCN1CCC[C@H]1CNC(=O)c1c(OC)ccc(Br)c1OC
inactive: Potency [2] | Potency [9] | Potency [3] | Potency [4] | Potency [5] | outcome [6] | outcome [10] | Potency [7] | outcome [8]

O=C(O)Cn1c(C(=O)Nc2nc(-c3ccccc3Cl)cs2)cc2ccccc21
active: Potency [5] 26.6 µM
inactive: Potency [2] | Potency [9] | Potency [3] | Potency [4] | outcome [6] | outcome [10] | Potency [7] | outcome [8]
